Mm-Cpn inhibitor: blocks the Methanococcus maripaludis chaperonin Mm-Cpn; purified Mm-Cpn ATPase, ADP Transcreener TR-FRET; Potency, µM (series often up to 76.9 µM), for the others: at the highest dose activity, negative = inhibition, actives largely listed as inhibitors; 0.031% of 330,000 active; AID 504842; note: potency is the fitted concentration of half-maximal effect; nearly all actives have a fitted effect of over 80% in size
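Compound-treated chaperonin, 25 nM final, turns over 10 uM ATP at 37°C for 30 min following a 10 min preincubation; ADP generated competes with ADP-d2 for Eu-cryptate antibody, lowering FRET.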
CCT chaperon mod: cytosolic chaperonin activity modulation; purified chaperonin ATPase assay, HTRF ADP detection, 30 min; activity change, % (concentration not given with the values), hits read low; 0.3% of 360,000 active; AID 651819; in the data active = activity change below about -30%
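First, chaperonin was dispensed at 40 nM or 20 nM final depending on batch activity. Next, compounds were pinned at 76 uM and ATP added at 10 uM. After 30 min at 37 °C, ADP detection reagents ran 30 min at ambient temperature.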
VDR inhibitor: blocks the human vitamin D receptor; P11473; VDR-SRC2-3 peptide fluorescence polarization, 2 h; Potency, µM, without a hit: max response, negative = inhibition, actives largely listed as inhibitors; 0.93% of 400,000 active; AID 504847; note: potency is the fitted concentration of half-maximal effect
Target sequence (P11473 whole entry, looked up): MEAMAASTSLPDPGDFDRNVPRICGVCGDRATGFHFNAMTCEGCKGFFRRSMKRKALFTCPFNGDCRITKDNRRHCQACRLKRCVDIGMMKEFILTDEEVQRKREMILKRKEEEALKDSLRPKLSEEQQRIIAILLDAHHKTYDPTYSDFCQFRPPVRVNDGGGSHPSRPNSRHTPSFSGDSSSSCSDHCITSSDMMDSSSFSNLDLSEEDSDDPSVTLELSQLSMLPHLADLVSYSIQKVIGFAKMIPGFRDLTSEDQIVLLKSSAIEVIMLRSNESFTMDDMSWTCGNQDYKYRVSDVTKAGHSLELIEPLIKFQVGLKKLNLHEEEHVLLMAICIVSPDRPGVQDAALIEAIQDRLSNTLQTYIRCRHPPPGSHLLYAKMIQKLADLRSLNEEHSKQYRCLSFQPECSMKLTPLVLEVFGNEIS
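Fluorescence polarization assay of small-molecule disruption of VDR binding to coregulator peptide SRC2-3. Compounds and controls pin-transferred, then read after 2 h incubation at ambient room temperature.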
G9a block: blocks human histone lysine methyltransferase G9a; Potency, µM (titrated, usually from 102 µM), inactives show top-dose activity, negative = inhibition, hits mostly inhibitors; 8.8% of 350,000 active; Q96KQ7; G9a H3K9 monomethylation, AlphaScreen, 2 h; AID 504332; note: potency is the fitted concentration of half-maximal effect; nearly all actives have a fitted effect of over 75% in size
Target sequence (Q96KQ7 913-1193 limits assumed): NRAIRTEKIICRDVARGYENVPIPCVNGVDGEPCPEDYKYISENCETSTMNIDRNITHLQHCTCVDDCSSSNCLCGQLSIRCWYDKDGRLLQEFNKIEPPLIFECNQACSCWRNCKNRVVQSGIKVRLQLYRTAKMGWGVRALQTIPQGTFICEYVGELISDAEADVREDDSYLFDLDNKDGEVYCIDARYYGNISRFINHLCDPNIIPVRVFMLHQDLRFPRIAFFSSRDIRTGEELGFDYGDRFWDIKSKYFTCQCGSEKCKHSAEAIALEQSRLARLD
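G9a (20 nM) was preincubated 15 min with compound, then reacted 2 h at room temperature with 500 nM biotin-H3K9 peptide and 20 µM SAM. Monomethyl-H3K9 detected by AlphaScreen using anti-H3K9me1 antibody.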
PLK1 PBD block: blocks phosphopeptide binding to human PLK1 polo-box domain; P53350; Plk1 PBD binding of FITC phosphopeptide, fluorescence polarization; Potency, µM, for inactives: max response, negative = inhibition, most hits filed as inhibitors; 2.8% of 360,000 active; note: potency is the fitted concentration of half-maximal effect; series mostly up to about 57 µM; nearly all actives have a fitted effect of over 65% in size
Sfp inh: Sfp phosphopantetheinyl transferase inhibition; Q9F4F7; Biochemical Sfp PPTase activity, qHTS; Potency, µM, without a hit: largest response in the series, negative = inhibition, actives largely listed as inhibitors; 3.5% of 310,000 active; AID 1490;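 note: the enzyme is Sfp with the accession as filed and its product quenches rhodamine fluorescence; potency is the fitted concentration of half-maximal effect; 0% = enzyme reaction without inhibitor and -100% = no enzyme wells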
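Reaction rates are the 30-min fluorescence difference (ex 525, em 598 nm) in wells containing 15 nM Sfp, 5 uM rhodamine-CoA and 12.5 uM BHQ-2-YbbR at pH 7.6 with 10 mM MgCl2.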
* marks the source's active call; other numbers are inactive results; ? = inconclusive; . = no result given; [ ] = dose if it differs, or a comment. Shown are actives, neighbours in structure and some others; about 10% of the full set was active somewhere. Unless noted, calls come from the whole dose curve; as a rule, active = well fitted curve in the direction sought with a large enough effect; inconclusive = small, poorly fitted or top-dose-only effect, or another doubt; inactive = no such curve, though single readings can be large; an effect the other way counts as inactive or inconclusive. Unless noted, % is set by controls: 0 for no effect and ±100 for the full control effect.

SMILES | Mm-Cpn inhibitor | CCT chaperon mod | VDR inhibitor | G9a block | PLK1 PBD block | Sfp inh
Cc1cc(C)cc(NC(=O)C(=O)NCC(c2cccnc2)N2CCN(c3ccccc3)CC2)c1 (stereo unspecified) | . | . | 15% | 4%[59 µM] | . | .
N#Cc1cccc(NC(=S)Nc2ccccc2)c1 | 1% | 1 | -18% | 3%[59 µM] | 13µM* | -19%
COc1ccc(N2CCN(c3ccc(NC(=O)NN)cc3)CC2)cc1 | 0% | 1 | -9% | 45µM* | -4% | 11%
CCCCN(C(=O)c1cc2c(s1)CCC2)c1c(N)n(CCCC)c(=O)[nH]c1=O | 1% | -3 | -6% | ? | -17% | .
CCOC(=O)Cc1cnc(NC(=O)CSc2nc(N)cc(=O)[nH]2)s1 | -2% | -1 | ? | 6% | 17µM* | 14%
COc1ccc(OCCCC(=O)Nc2nc(C)c(C(C)=O)s2)cc1 | -1% | -2 | 3% | 8%[0.501 µM] | -29% | 13%
CCOC(=O)c1c(NC(=O)Cn2cnc([N+](=O)[O-])n2)sc2c1CCCC2 | 0% | -1 | -7% | 45µM* | ? | -28%
CCc1ccc(-n2c(C)nc3cc(C(=O)NCc4cccnc4)ccc32)cc1 | -1% | 1 | ? | 50µM* | -9% | -5%
CCOC(=O)c1sc2ncn(CC(=O)Nc3ccc(OCC)cc3)c(=O)c2c1C | . | . | -2% | 2%[59 µM] | . | .
COc1ccc(S(=O)(=O)Oc2ccccc2C(=S)N2CCOCC2)cc1 | 0% | . | . | 25µM* | . | -19%
Cc1ccccc1N/C(=C(/C(Cl)=C(Cl)Cl)[N+](=O)[O-])n1nnc2ccccc21 | . | 3 | -17% | 10µM* | ? | -4%
CC1=C(C(N)=O)C(c2ccc(F)cc2)n2nc(-c3ccc(N(C)C)cc3)nc2N1 (stereo unspecified) | . | . | 1% | -2%[59 µM] | . | .
Nc1nc(SCC(=O)Nc2cccc([N+](=O)[O-])c2)n[nH]1 | 0% | -1 | -14% | . | -8% | .
CCN(CC)C1=N/C(=C\c2ccco2)C(=O)N1c1ccccc1 | -1% | 0 | -6% | 28µM* | 0% | ?
Cc1ccc(/C=C2\SC(=S)N(c3cccnc3)C2=O)o1 | 0% | 0 | -3% | ? | -11% | 50µM*
CC(COc1ccc(/C=C/c2ccccc2)cc1)[N+](C)(C)C (stereo unspecified) | 1% | 0 | 6% | 4µM* | -4% | .
CCOCCN1CCN(C(=O)CN2CCCC2=O)CC1 | 1% | -4 | -9% | 7.9µM* | -10% | 2%
Cc1ccc(CN2CCNC(=O)C2CC(=O)N(C)C2CCCCC2)o1 (stereo unspecified) | 0% | -1 | 12% | -9%[12.7 µM] | -13% | 18%
Cc1ccc(S(=O)(=O)NNC(=O)c2sc(=S)n(C)c2C)cc1 | 2% | 1 | 10% | ? | -9% | 0%
O=c1c2c(-c3cccs3)csc2ncn1-c1ccc(Br)cc1 | -13% | 0 | 24% | -12%[12.7 µM] | -7% | 13%
Cc1nc(C)c(-c2csc(Nc3ccc(O)c(C(=O)O)c3)n2)s1 | -9% | -1 | ? | 79µM* | ? | -27%
CC1CCCCN1C(=O)CSc1nnc(-c2ccco2)n1C (stereo unspecified) | 1% | 0 | 0% | -2% | -1% | 5%
COC(=O)c1ccc(N2NC(=O)/C(=C/c3ccc(-c4ccc(Cl)c(C(=O)O)c4)o3)C2=O)cc1 | -5% | -2 | 79µM* | 18µM* | 17µM* | -10%
O=C(c1cccc(F)c1)N1CCN(C2CCCCC2)CC1 | -2% | -2 | 7% | 22µM* | -4% | -3%
CCc1nc(C)ccc1OCC(=O)NCCCN(C)C | -5% | 3 | 0% | 3.2µM* | -2% | ?
SMILES | Mm-Cpn inhibitor | CCT chaperon mod | VDR inhibitor | G9a block | PLK1 PBD block | Sfp inh
O=C(Cn1c(=O)n(Cc2ccc(F)cc2)c(=O)c2sc3ccccc3c21)NCc1ccccc1Cl | . | . | -1% | -3%[59 µM] | . | .
CN/N=C/c1ccc(C#N)cc1 | ? | 0 | -22% | -1% | 1% | 25%
CCCC(C)c1nnc(NC(=O)C2CC(=O)N(CCc3ccc(F)cc3)C2)s1 (stereo unspecified) | 1% | 0 | ? | 7.9µM* | 6µM* | 28µM*
CCOC(=O)C1=C(O)/C(=C/c2ccc(CNC(=O)C(=O)Nc3ccc(C)cc3)o2)N=C1C | -2% | -2 | 14% | 32µM* | -11% | 40µM*
O=C(Nc1ccc2nc(-c3ccc4nc[nH]c4c3)[nH]c2c1)c1cccs1 | -5% | 0 | -5% | 22µM* | -9% | -2%
COc1ccc(/C=N/NC(=O)CN2CCCC2)cc1 | -1% | 0 | -16% | 3% | -2% | 18%
CCOc1ccc(-n2nc3ccc(NC(=O)c4ccc(C)cc4C)cc3n2)cc1 | . | . | -8% | -6%[59 µM] | . | .
CCOC(=O)c1cc(S(=O)(=O)NCc2ccc(C)cc2)[nH]n1 | . | . | 8% | 5.6µM* | . | .
COCCNC(=O)c1ccc(C)c(S(=O)(=O)Nc2ccc(C)cc2)c1 | 0% | 1 | 16% | 79µM* | -4% | 1%
N#Cc1nc(-c2ccc([N+](=O)[O-])cc2)oc1N1CCCCC1 | -2% | 2 | -3% | -10%[2.33 µM] | -9% | 20%
COc1cc(C2C=C(c3cccs3)Nc3ncnn32)cc(OC)c1OC (stereo unspecified) | -1% | 2 | 2% | 32µM* | ? | -5%
CCc1nnc(NC(=O)c2ccc(S(=O)(=O)N3CCc4ccccc4C3)cc2)s1 | -3% | -4 | ? | -10% | 30µM* | 5%
CC(=O)N1CCC(=NNc2ccc(S(N)(=O)=O)cc2[N+](=O)[O-])CC1 | 1% | 0 | -6% | 4%[59 µM] | -1% | 11%
COc1ccc(-c2csc(N3CCN(c4cc5c(cc4Cl)nc(-c4ccncc4)n5CCOCCO)CC3)n2)cc1 | -19% | 2 | -24% | 28µM* | 27µM* | 45µM*
O=C(Nc1nc2cc3c(cc2s1)OCCO3)c1ccncc1 | 2% | -6 | ? | -12% | 21µM* | 2%
Brc1cc2c(cc1/C=N/Nc1nc3ccccc3s1)OCO2 | -2% | 0 | -16% | 25% | -1% | -26%
COc1cccc(OC)c1C(=O)Nc1ccccc1Sc1ccccc1 | . | -1 | -7% | . | 3% | .
COC(=O)C1=CO[C@@H](C)[C@@H]2CN3CCc4c([nH]c5ccccc45)[C@@H]3C[C@H]12 | . | . | 2% | . | . | -7%
